Hits are enriched below; roughly 7.2% of the tested compounds scored in any of these assays.
RE007 growth inh = less growth of the S. pombe RE007 Vpr strain. 360,000 compounds, 0.21% hits. S. pombe RE007 Vpr strain, BacTiter-Glo ATP luminescence, 24 h. Potency, µM (highest dose often 92.2 µM), actives largely listed as inhibitors. AID 651644; active = well fitted falling curve with a large enough effect; inconclusive = small, poorly fitted or top-dose-only effect; inactive = no such curve, though single readings can be large or run the other way; also: nearly all actives have a fitted effect of over 50% in size
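Fission yeast strain RE007, carrying one chromosomally integrated HIV-1 vpr copy, was seeded at OD 0.01 in PMG+AL medium with 23 nL pinned compound. After 24 h at 30 °C and 99% humidity, viability was read by BacTiter-Glo luminescence.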
Sm TGR inh = S. mansoni TGR enzyme inhibition. Potency, µM (highest dose often 114 µM), actives largely listed as inhibitors. AID 485364. 360,000 compounds, 3% hits. purified TGR, DTNB reduction, TNB absorbance 405 nm; also: nearly all actives have a fitted effect of over 60% in size
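First, TGR (20 nM dispensed) and NADPH were mixed with compound. Second, a 15 min room-temperature incubation followed. Third, further NADPH and then DTNB were added to start the reaction. Finally, TNB absorbance was monitored kinetically.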
Lassa entry inh = inhibitors of Lassa virus binding or cell entry; Potency, µM (titrated, usually from 37.9 µM), actives largely listed as inhibitors; Lassa virus pseudotype entry inhibition, cell reporter; 300,000 compounds, 1.2% hits; AID 540256; calls by dose curve; tested in HEK293 cells; also: nearly all actives have a fitted effect of over 50% in size
HCV inhibitor = HCV inhibition; Huh7.5.1 HCVcc-Cre infection, luciferase reporter, 44 h; Potency, µM (doses to about 41.8 µM), usual class: inhibitors; 340,000 compounds, 3.4% hits; AID 651820
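Cells (1,000/well) were plated 4 h before compound, then infected with HCVcc-Cre virus (~0.5 moi). After 44 h further culture, infection was read as luciferase luminescence following a 15 min substrate incubation at room temperature.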
FMDV inh = blocks foot and mouth disease virus; Potency, µM (doses to about 57.9 µM), hits mostly inhibitors; FMDV antiviral cell-based qHTS; AID 1159524; 410,000 compounds, 1.2% hits; calls by dose curve; tested in HEK293T cells; also: read-out not given here; nearly all actives have a fitted effect of over 45% in size
MARV entry inh = Marburg virus entry inhibition | Potency, µM (doses to about 37.8 µM), most hits filed as inhibitors | Marburg virus pseudotyped entry inhibition, cell reporter | 300,000 compounds, 1.8% hits | AID 540276; calls by dose curve; tested in HEK293 cells
Large screens that a line does not name were inactive. Unless noted, calls follow the shape of the dose curve; as a rule, active = well fitted curve in the direction sought with a large enough effect; inconclusive = small, poorly fitted or top-dose-only effect, or another doubt; inactive = no such curve, though single readings can be large; an effect the other way counts as inactive or inconclusive.

CCC1CCCCN1CCCNC(=O)c1ccc2c(c1)N(Cc1cccc(Cl)c1)C(=O)c1ccccc1S2(=O)=O (configuration not stated)	Lassa entry inh inconclusive (no result: RE007 growth inh, HCV inhibitor, MARV entry inh)
O=[N+]([O-])c1cccc(N=NN(CCO)c2cccc([N+](=O)[O-])c2)c1	HCV inhibitor 1.1µM
COC(=O)[C@H](CC(C)C)N(Cc1ccc(Br)cc1)S(=O)(=O)CCl	none (no result: RE007 growth inh, Sm TGR inh, HCV inhibitor, FMDV inh, MARV entry inh)
O=C(CSc1nc(-c2ccccc2)nn1C(=O)c1ccccc1)Nc1cccc([N+](=O)[O-])c1	Lassa entry inh inconclusive, HCV inhibitor 25µM, FMDV inh inconclusive
CCCCNc1c(-c2ccc(OC)c(SC3CCCCC3)c2)nc2cc(C)ccn12	HCV inhibitor 4µM, FMDV inh 25µM (no result: Lassa entry inh, MARV entry inh)
Oc1cccc(C2c3[nH]c4ccccc4c3CCN2Cc2ccoc2)c1 (configuration not stated)	Sm TGR inh 18µM (no result: Lassa entry inh, MARV entry inh)
CS(=O)(=O)c1ccc(C(=O)OCC(=O)Nc2cccnc2Cl)cc1[N+](=O)[O-]	HCV inhibitor inconclusive, FMDV inh inconclusive (no result: Sm TGR inh, Lassa entry inh, MARV entry inh)
CC(=O)c1ccc(NC(=O)CSc2nc(C3CC3)nc3ccccc23)cc1	Lassa entry inh inconclusive, MARV entry inh inconclusive
CC(C)N(c1ccccc1)c1ccc(NC(=S)NCCN(C)C)cc1	Lassa entry inh inconclusive, HCV inhibitor inconclusive, FMDV inh inconclusive, MARV entry inh 11µM
COC(=O)c1cc(CNC(=O)c2ccccn2)cc(NC(=O)c2ccccc2OC)c1	none (no result: RE007 growth inh, Sm TGR inh, Lassa entry inh, HCV inhibitor, MARV entry inh)
CCn1ccc2cc(S(=O)(=O)N3CCC(C(=O)NCc4ccc(OC)cc4)CC3)ccc21	none (no result: RE007 growth inh, HCV inhibitor, MARV entry inh)
O=C1CC(c2ccccc2)Cc2[nH]c(=O)c(-c3nc(-c4cccc(Cl)c4)cs3)cc21 (configuration not stated)	none (no result: RE007 growth inh, HCV inhibitor)
CCC(C)Sc1ccc(-c2nc3ccccn3c2NCc2ccccc2)cc1OC (configuration not stated)	HCV inhibitor inconclusive, FMDV inh 40µM (no result: Sm TGR inh, Lassa entry inh, MARV entry inh)
CCOc1ccc(-n2c(C)c(C(=O)O)c3cc(OC)ccc32)cc1	Lassa entry inh inconclusive, MARV entry inh 6.3µM
Cc1cc(C(=O)Nc2cccc(-c3ccc(N4CCOCC4)nn3)c2)ccc1[N+](=O)[O-]	Lassa entry inh inconclusive, HCV inhibitor 10µM, MARV entry inh inconclusive
CC(C)C(=O)N[C@H]1CCC2C3CC=C4C[C@@H](O)CC[C@]4(C)C3CC[C@@]21C (some centres not stated)	none (no result: Sm TGR inh)
Cn1ncc2c(Nc3ccc(-c4ccccc4)cc3)ncnc21	Lassa entry inh 3.7µM, HCV inhibitor inconclusive, MARV entry inh 2.9µM (no result: FMDV inh)
Oc1ccc2ccccc2c1CN1CCOCC1	Sm TGR inh 0.45µM, Lassa entry inh inconclusive
Cn1c(=O)c(-c2ccc(Cl)cc2)nc2cncnc21	none (no result: RE007 growth inh, Sm TGR inh, Lassa entry inh, HCV inhibitor, MARV entry inh)
COc1ccc(N2CCN(C(=O)C(=O)c3ccc(F)cc3)CC2)cc1	none (no result: Sm TGR inh, Lassa entry inh, HCV inhibitor, MARV entry inh)
COc1cccc(CNC(=O)C2CCN(S(=O)(=O)c3c(C)noc3/C=C/c3cccs3)CC2)c1	none (no result: RE007 growth inh, HCV inhibitor)
CN1[C@@H]2CC[C@H]1CC(OC1c3ccccc3CCc3ccccc31)C2 (some centres not stated)	HCV inhibitor 1.3µM, FMDV inh inconclusive (no result: Lassa entry inh, MARV entry inh)
O=C(Nc1cc2c3c(c1)CC(=O)N3CCC2)c1ccccc1Br	HCV inhibitor 10µM
Cc1noc(C)c1S(=O)(=O)NC(=O)C1(C)CCN1C(=O)C1(c2ccc(Cl)cc2)CCC1 (configuration not stated)	none (no result: Sm TGR inh, Lassa entry inh, HCV inhibitor, MARV entry inh)
Cc1cccn2c(CNCC3OCCc4ccccc43)c(C(=O)N3CCCCC3)nc12 (configuration not stated)	MARV entry inh 10µM
CCN(CC)S(=O)(=O)c1nnc(NC(=O)COc2cccc(C)c2)s1	none (no result: RE007 growth inh, HCV inhibitor, MARV entry inh)
N#Cc1ccc(NC(=O)CCc2ccc(S(=O)(=O)N3CCOCC3)cc2)cc1	HCV inhibitor inconclusive, FMDV inh 28µM
CCSc1oc(-c2ccco2)nc1S(=O)(=O)c1ccc(C)cc1	Sm TGR inh 40µM, HCV inhibitor inconclusive, MARV entry inh inconclusive
Cc1nc([N+](=O)[O-])c(Br)n1Cc1ccccc1	Sm TGR inh 2.5µM (no result: Lassa entry inh, MARV entry inh)
CC(C)(C)[C@H](N)C(=O)N[C@H]1CCC2C3CC=C4C[C@@H](O)CC[C@]4(C)C3CC[C@@]21C (some centres not stated)	Lassa entry inh inconclusive, HCV inhibitor 11µM, MARV entry inh inconclusive (no result: Sm TGR inh)
O=C(c1ccccc1)N1CCC2(CC1)OCCO2	none
Cc1ccc(NC(c2nnc(-c3ccccc3)o2)c2ccccc2F)c([N+](=O)[O-])c1 (configuration not stated)	none (no result: RE007 growth inh, HCV inhibitor, MARV entry inh)
O=C(NCc1nnc2n1CCN(Cc1ccc(C(F)(F)F)cc1)CC2)c1ccccn1	none (no result: RE007 growth inh, Sm TGR inh, Lassa entry inh, HCV inhibitor, MARV entry inh)
